Compound activity deposited in PubChem BioAssay by National Center for Advancing Translational Sciences (NCATS).
In the library only some 12% were active in any assay of this set; here they are far more common.
Pf growth 48h: inhibits P. falciparum growth in the first generation, 48 h | hit rate 5.9% among 310,000 | Potency, µM (top dose mostly 28.7 µM), most hits filed as inhibitors | P. falciparum luciferase growth in erythrocytes, 48 h
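Growth was read as firefly luciferase luminescence after a 48 h, 37 C, 5% CO2 exposure of compounds to reporter-bearing P. falciparum cultures (0.1% parasitemia, 2% hematocrit final) in Albumax-supplemented RPMI 1640.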
Pf growth 96h: P. falciparum growth inhibition at 96 hour, primary screen for plastid delayed-death inhibitors; AID 504834; Potency, µM (highest dose often 28.7 µM), hits mostly inhibitors; P. falciparum luciferase reporter growth, 96 h; hit rate 6.9% among 320,000
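Two-generation exposure (96 h) targets delayed-death phenotype. Reporter parasites carrying integrated firefly luciferase, in red cells at 2% hematocrit and 0.05% parasitemia final, kept at 37 C, 5% CO2; luminescence loss indicates inhibition.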
SARS PLP yeast: inhibitors of SARS-CoV papain-like protease in yeast | S. cerevisiae expressing SARS-CoV PLpro, growth rescue | Potency, µM (series often up to 32.9 µM), most hits filed as activators | hit rate 0.19% among 330,000 | AID 485353; calls by dose curve; further: nearly all actives have a fitted effect of over 55% in size
Sm TGR block: inhibitors of Schistosoma mansoni thioredoxin glutathione reductase; AID 485364; hit rate 3% among 360,000; Potency, µM (doses to about 114 µM), hits mostly inhibitors; purified TGR, DTNB reduction, TNB absorbance 405 nm; Q962Y6; further: nearly all actives have a fitted effect of over 60% in size
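TGR 20 nM + NADPH 100 uM (dispensed conc.), cpd preinc 15 min RT; start with NADPH (500 uM addition) then DTNB (15 mM addition). Kinetic TNB absorbance, 405 nm filter. Four-parameter Hill fit across titration.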
Hits are given with their value; 0 = inactive; ? = inconclusive; - = no result shown; [ ] = another dose, or the depositor's remark. Unless noted, the call rests on the fitted dose curve; in most records, active means well fitted curve in the direction sought with a large enough effect; inconclusive means small, poorly fitted or top-dose-only effect, or another doubt; inactive means no such curve, though single readings can be large; an effect the other way counts as inactive or inconclusive.

SMILES	Pf growth 48h	Pf growth 96h	SARS PLP yeast	Sm TGR block
COc1ccccc1C(=O)Nc1ccc(S(=O)(=O)Nc2nc(C)cc(C)n2)cc1	-	-	-	0
O=C(ON=C1CCN(c2ccc([N+](=O)[O-])cc2)CC1)c1ccccc1	0	0	0	0
COc1cccc(N2CC(NC(=O)Cc3cccs3)CC2=O)c1 (centres undefined)	-	-	-	0
CCCCN(C)CCNC(=O)c1cc2c(-c3cccc(OC)c3)nn(C)c2s1	1.5µM	0	0	0
CS(=O)(=O)N(CC(=O)Nc1ccccc1C(=O)N1CCOCC1)c1cccc(F)c1	0	2.6µM	0	0
CC(=O)Nc1ccc(S(=O)(=O)N2c3ccccc3NC(=O)CC2C)c(Cl)c1 (centres undefined)	2.08µM	0	0	0
CCOC(=O)N1CCC(N2Cc3cccc(C(=O)N4CCN(c5cccc(C)c5C)CC4)c3C2=O)CC1	10.4µM	?	0	0
O=C(CC1(O)C(=O)N(Cc2cccc3ccccc23)c2ccccc21)c1cccnc1 (centres undefined)	-	3.7µM	0	0
Cc1ccc(C(OCC(C)(C)C[N+](C)(C)C)c2ccccc2)cc1 (centres undefined)	1.31µM	?	0	0
CC(=O)c1cccc(NC(=O)Cn2cnc(S(=O)(=O)N3CCCCC3)c2)c1	0	0	0	0
C=CCOc1ccc(C2NC(=S)NC3=C2CCc2ccccc23)cc1 (centres undefined)	?	?	0	56.2µM
Fc1ccc(CNc2ncnc3c2c(-c2ccccc2)cn3-c2ccccc2)cc1	-	-	-	0
Cc1ccc(S(=O)(=O)Nc2cc3c(cc2N2CCOCC2)n(C)c(=O)n3C)cc1	-	-	-	0
Cc1noc(C)c1COC(=O)c1ccc2c(c1)OCO2	-	7.4µM	0	0[11.4 µM]
O=C(Nc1cc(Cl)ccc1Cl)c1cc(S(=O)(=O)NCCc2ccccc2)ccc1F	-	-	-	0
CCOC(=O)c1ccc(NC(=S)NCc2ccco2)cc1	0	0	0	11µM
CCCCCCc1c(C)nc(-n2[nH]c(C)c(CCO)c2=O)[nH]c1=O	?	9.28µM	0	0
CSc1nc(NCC(C)C)c2c3c(sc2n1)CN(C)CC3	?	3.3µM	0	0
CC(=O)c1cnc2nc(SCc3ccc(Cl)cc3)nn2c1C	0	0	0	0
CCc1ccc(C(=O)NNC(=O)C2CC(=O)N(Cc3ccccc3)C2)cc1 (centres undefined)	0	0	0	0
c1cnc(N2CCN(c3nc4ccccc4n4cnnc34)CC2)nc1	0	?	0	0
O=C(O)c1c(Cl)c(Cl)c(Cl)c(Cl)c1-c1c2cc(I)c(=O)c(I)c-2oc2c(I)c(O)c(I)cc12	0	0	-	-
O=C1NC(c2cccnc2)C(C(=O)c2cccs2)C(O)(C(F)(F)F)N1 (centres undefined)	0	?	0	0
COc1ccc(N(CC(=O)Nc2ccccc2OC)S(=O)(=O)c2ccccc2)cc1Cl	?	0	0	0
Cc1ccc(C)c(NC(=O)CCN2CCOCC2)c1	0	?	0	0
SMILES	Pf growth 48h	Pf growth 96h	SARS PLP yeast	Sm TGR block
COc1ccc(C(C)=O)cc1CC(C(=O)c1ccc(F)cc1)N(C)C (centres undefined)	?	10.4µM	0	0
Cc1ccc(CN(C)C(=O)c2ccc3c(c2)NC(=O)CS3)o1	0	0	0	10µM
Cc1nc2sccn2c(=O)c1S(=O)(=O)N1CCN(c2cccc(C(F)(F)F)c2)CC1	?	10.4µM	0	0
COc1ccccc1NC(=O)CSc1nc(O)cc(=O)n1-c1ccccc1OC	3.3µM	-	0	0
COc1cc(/C=N/NC(=O)c2ccc(Cl)cc2)ccc1OCC(=O)N1CC(C)OC(C)C1 (centres undefined)	0	0	0	0
O=C1C2CC=C(Cl)CC2C(=O)N1CCC[n+]1cccc2ccccc21 (centres undefined)	9.28µM	?	0	0
CCc1ccccc1NC(=S)N=Nc1c(O)n(C)c2ccc(S(=O)(=O)N3CCOCC3)cc12	3.29µM	1.85µM	0	0
O=C1/C(=C/c2ccccn2)SC(=S)N1Cc1ccccc1	0	0	0	0
CCCCCCCN1C(Nc2ccccc2)=NC[C@@H]1Cc1ccccc1	?	5.2µM	0	0
Cc1ccc(C(=O)N2CCN(S(=O)(=O)c3cc(Br)ccc3Br)CC2)o1	0	0	0	0
COc1ccc(C(=O)C2CCCN(C(=O)CCc3scnc3C)C2)c(C)c1 (centres undefined)	2.3µM	0	0	32µM
CC(C)N1C(=O)CCC1C(=O)NCc1ccc(F)cc1Cl (centres undefined)	0	0	0	0
O=C1C2CC=C(Cl)CC2C(=O)N1CCCCCCN1C(=O)C2CC=C(Cl)CC2C1=O (centres undefined)	-	11.7µM	0	22.4µM
CC(=O)N1CCc2cc(S(=O)(=O)NC(CC(C)C)C(=O)Nc3ccc(C(C)C)cc3)ccc21 (centres undefined)	-	-	-	0
CCCC(C(=O)NC1CCCC1)N(C(=O)c1snc(C(N)=O)c1N)c1ccc(OCC)cc1 (centres undefined)	?	0	0	0
S=C(NCCNCc1ccccc1)NC1CCCCC1	?	4.7µM	0	0
NNC(=O)c1ccc(N2CCCCCC2)c([N+](=O)[O-])c1	?	0	0	0
COc1ccc(Cn2c(-c3ccc(OC)cc3)nc3ccccc32)cc1	?	0	0	0
CN1CCN(C(=O)/C=C/c2ccc(C#N)cc2)CC1	-	0	0	0
CC(=C\C(=O)O)/C(=C/c1ccc(C)o1)C(=O)O	0	?	0	32µM
Cc1ccc(C)c(Nc2c([N+](=O)[O-])cc(C(=O)N3CC(=O)Nc4ccccc43)cc2[N+](=O)[O-])c1	?	13µM	0	0
CCN(CC)c1cc(NCCO)c([N+](=O)[O-])c2nonc12	0	?	0	0
Cc1cc(-c2csc(NC(=O)c3ccc(=O)n(C)n3)n2)c(C)n1CC1CCCO1 (centres undefined)	?	7.38µM	0	35.5µM
C=CCc1cc(C)ccc1OCCCC(C(=O)OCC)C(=O)OCC	0	0	0	0
Cn1c(=O)c2c(Nc3ccc(F)cc3)cc(=O)n(-c3ccccc3)c2n(C)c1=O	2.3µM	?	0	0
SMILES	Pf growth 48h	Pf growth 96h	SARS PLP yeast	Sm TGR block
CC/C=C\[C@H](O)[C@H](O)C1=C(C)C(=O)[C@]2(O1)C(=O)N[C@@](OC)(C(=O)c1ccccc1)C2O (some centres undefined)	0	?	0	40µM
COc1ccccc1OCC(=O)O	0	0	0	0
CCCS(=O)(=O)N1CC(=O)N(c2cccc(Cl)c2)C(C)(C(=O)NC2CCCCC2)C1 (centres undefined)	-	-	-	0
O=S(=O)(c1ccc(N2CCCC2c2nc3ccccc3s2)nc1)N1CCOCC1 (centres undefined)	10.4µM	11.7µM	0	0
CC(C)(C)CC(C)(C)c1ccc(O)cc1	0	?	-	-
O=C(Cc1ccc(F)cc1)Nc1ccccc1N1CCCC1	0	0	0	0
Cc1c(C(=O)O)cc(C(C)(C)C)n1CCSCCO	0	0	0	0
CC(=O)Nc1c(-c2cc(=O)oc3cc(C)ccc23)oc2ccccc12	?	?	0	0
CC1(c2ccc(Cl)cc2)NC(=O)CS1 (centres undefined)	0	0.26µM	0	0
Cc1ccc(-n2c(O)c(C=Nc3ccc(S(=O)(=O)N(C)C)cc3)c(=O)[nH]c2=O)cc1	-	2.1µM	0	0
O=C(/C=C/c1ccccc1)NC(=S)Nc1ccc(N2CCOCC2)cc1	0	0	0	0
CCN(CC)CCCNC(=O)c1cc2c(-c3cccc(OC)c3)nn(C)c2s1	8.3µM	0	0	0
